Source: the supplement of paper PMC12494721
Structures can show the parent of a compound that is named as a salt.

tested on: Escherichia coli IAI1; test: fold change of Cadaverine concentration vs plate DMSO controls (fold change (ratio)); higher = more amine produced, active = hit call of the paper (significant change in both replicates, either direction); conditions: incubation time: 27 h, anaerobic, 37 °C;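 for the amine columns active = adjusted P below 0.05 in both replicates with a change the same way and a mean fold change under 0.8 or over 1.25; inactive = the rest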
Outline: (§1)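 Using LC–triple-quadrupole MS with dynamic MRM, amines were quantified against external calibration curves and corrected for drift within each batch. Samples were whole anaerobic mGAM cultures of four gut strains, grown 27 h at 37 °C from OD 0.1 before 1:1 dilution, extracted with cold acetonitrile/methanol containing 0.1% formic acid and centrifuged. Compounds were present at 20 µM final (sweeteners at 50 µM final). The numbers are fold changes versus plate DMSO controls, each the mean of 2 biological replicates.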

Row | SMILES | fold change of Cadaverine concentration
1 | OC(CNCC(O)C1CCc2cc(F)ccc2O1)C1CCc2cc(F)ccc2O1 (configuration not stated) [Nebivolol hydrochloride] (20 µM) | 0.955 (inactive)
2 | CCN(CC)CC(=O)Nc1c(C)cccc1C [Lidocaine hydrochloride] (20 µM) | 0.975 (inactive)
3 | C[C@H](NCc1ccc(OCc2cccc(F)c2)cc1)C(N)=O [Safinamide] (20 µM) | 1.02 (inactive)
4 | CN(C)CCc1c[nH]c2ccc(Cn3cncn3)cc12 [Rizatriptan benzoate] (20 µM) | 1.02 (inactive)
5 | C[C@H]1C[C@@H]2[C@H]([C@@H](O)C[C@@]3(C)[C@H]2CC[C@]3(O)C(=O)CO)[C@@]2(C)C=CC(=O)C=C12 [Methylprednisolone, 6-alpha] (20 µM) | 1.03 (inactive)
6 | CC1COc2ccccc2N1C(=O)C(Cl)Cl (configuration not stated) (20 µM) | 1.04 (inactive)
7 | C=C1c2cccc(O)c2C(O)=C2C(=O)[C@]3(O)C(O)=C(C(N)=O)C(=O)[C@@H](N(C)C)[C@@H]3[C@@H](O)[C@H]12 [Methacycline hydrochloride] (20 µM) | 0.294 (active)
8 | CCN1CCCC(OC(=O)C(c2ccccc2)c2ccccc2)C1 (configuration not stated) [Piperidolate hydrochloride] (20 µM) | 1.02 (inactive)

tested on: Klebsiella aerogenes DSM 30053; test: as above; conditions: incubation time: 27 h, anaerobic, 37 °C
Outline: as §1

Row | SMILES | fold change of Cadaverine concentration
9 | CN1CCC(=C2c3ccccc3CCc3cccnc32)CC1 [Azatadine maleate] (20 µM) | 1 (inactive)
10 | CC(=O)OC[C@H]1O[C@@H]([S-])[C@H](OC(C)=O)[C@@H](OC(C)=O)[C@@H]1OC(C)=O.CCP(CC)CC.[Au+] [Auranofin] (20 µM) | 0.972 (inactive)
11 | C=CCOC(Cn1ccnc1)c1ccc(Cl)cc1Cl (configuration not stated) (20 µM) | 1.06 (inactive)
12 | CC[C@H](C)C(=O)O[C@H]1CCC=C2C=C[C@H](C)[C@H](CC[C@@H]3C[C@@H](O)CC(=O)O3)[C@H]21 [Mevastatin] (20 µM) | 0.998 (inactive)
13 | NS(=O)(=O)c1cc2c(cc1Cl)NC(Cc1ccccc1)NS2(=O)=O (configuration not stated) [Benzylhydrochlorothiazide] (20 µM) | 1.01 (inactive)
14 | O=c1[nH]c(=O)n(C2CCCO2)cc1F (configuration not stated) [Tegafur] (20 µM) | 1.01 (inactive)
15 | Cc1nn(C)c(Oc2ccccc2)c1/C=N/OCc1ccc(C(=O)OC(C)(C)C)cc1 (20 µM) | 1.03 (inactive)
16 | CS(=O)(=O)OCCCCOS(C)(=O)=O [Busulfan] (20 µM) | 1.04 (inactive)
17 | CCSc1ccc2c(c1)N(CCCN1CCN(C)CC1)c1ccccc1S2 [Thiethylperazine maleate] (20 µM) | 1.05 (inactive)
18 | Cc1ncc([N+](=O)[O-])n1C [Dimetridazole] (20 µM) | 1.01 (inactive)
19 | CC[C@@H]1C(=O)OC[C@@H]1Cc1cncn1C [Pilocarpine nitrate] (20 µM) | 0.993 (inactive)
20 | Clc1ccc(C(Cn2ccnc2)OCc2ccsc2Cl)c(Cl)c1 (configuration not stated) [Tioconazole] (20 µM) | 0.997 (inactive)
21 | c1coc(CNc2ncnc3[nH]cnc23)c1 [Kinetin] (20 µM) | 1.01 (inactive)
22 | CC1(C)O[C@@H]2C[C@H]3[C@@H]4CCC5=CC(=O)CC[C@]5(C)[C@@]4(F)[C@@H](O)C[C@]3(C)[C@]2(C(=O)CCl)O1 [Halcinonide] (20 µM) | 1.01 (inactive)
23 | CC(=O)N[C@@H](CC(C)C)C(=O)O [N-Acetyl-L-leucine] (20 µM) | 1.03 (inactive)
24 | COc1cccc(CCc2ccccc2OCC(CN(C)C)OC(=O)CCC(=O)O)c1 (configuration not stated) [Sarpogrelate hydrochloride] (20 µM) | 0.996 (inactive)
25 | CN1CCC(=C2c3ccccc3CCc3sccc32)CC1 [Pizotifen malate] (20 µM) | 0.994 (inactive)
26 | Oc1ccc2ccccc2c1N=Nc1ccccc1 [Sudan I (1-phenylazo-2-hydroxynaphthalene)] (20 µM) | 1.08 (inactive)
27 | CC(C)(C)c1ccc(C(=O)CCCN2CCC(OC(c3ccccc3)c3ccccc3)CC2)cc1 [Ebastine] (20 µM) | 0.983 (inactive)
28 | O=c1oc2cc(O)ccc2s1 [Tioxolone] (20 µM) | 0.987 (inactive)

Row | SMILES | fold change of Cadaverine concentration
29 | CCCOc1ccc(C(=O)OCCN(CC)CC)cc1N [Proparacaine hydrochloride] (20 µM) | 1.04 (inactive)
30 | CC(C)NC[C@H](O)COc1cccc2ccccc12 [(S)-(-)-Propranolol hydrochloride] (20 µM) | 1.01 (inactive)
31 | COc1cc(C(=O)NCc2ccc(OCCN(C)C)cc2)cc(OC)c1OC [Trimethobenzamide hydrochloride] (20 µM) | 0.903 (inactive)
32 | N[C@@H](Cc1cc(I)c(Oc2cc(I)c(O)c(I)c2)c(I)c1)C(=O)O [(L) Thyroxine] (20 µM) | 1.01 (inactive)
33 | O=C(NCC(O)CO)c1c(I)c(C(=O)NCC(O)CO)c(I)c(N(CCO)C(=O)CO)c1I (configuration not stated) [Ioversol] (20 µM) | 1.02 (inactive)
34 | CCCCC[C@H](O)/C=C/[C@H]1[C@H](O)CC(=O)[C@@H]1CCCCCCC(=O)O [Alprostadil] (20 µM) | 0.997 (inactive)
35 | CC(C)(CO)[C@@H](O)C(=O)NCCCC(=O)O [Hopantenate calcium] (20 µM) | 0.988 (inactive)
36 | Cc1nnc(NS(=O)(=O)c2ccc(N)cc2)s1 [Sulfamethizole] (20 µM) | 0.995 (inactive)
37 | OC[C@H](O)C(O)[C@@H](O)CO [L-Arabinitol] (50 µM) | 0.984 (inactive)
38 | CN/C(=N\CCSCc1nc[nH]c1C)NC#N [Cimetidine] (20 µM) | 1.01 (inactive)
39 | CCN(CC)C(=O)/C(C#N)=C/c1cc(O)c(O)c([N+](=O)[O-])c1 [Entacapone] (20 µM) | 0.995 (inactive)
40 | OC(CNCC(O)C1CCc2cc(F)ccc2O1)C1CCc2cc(F)ccc2O1 (configuration not stated) [Nebivolol hydrochloride] (20 µM) | 0.998 (inactive)
41 | CCN(CC)CC(=O)Nc1c(C)cccc1C [Lidocaine hydrochloride] (20 µM) | 0.988 (inactive)
42 | C[C@H](NCc1ccc(OCc2cccc(F)c2)cc1)C(N)=O [Safinamide] (20 µM) | 0.983 (inactive)
43 | CN(C)CCc1c[nH]c2ccc(Cn3cncn3)cc12 [Rizatriptan benzoate] (20 µM) | 1.01 (inactive)
44 | C[C@H]1C[C@@H]2[C@H]([C@@H](O)C[C@@]3(C)[C@H]2CC[C@]3(O)C(=O)CO)[C@@]2(C)C=CC(=O)C=C12 [Methylprednisolone, 6-alpha] (20 µM) | 1.04 (inactive)
45 | CC1COc2ccccc2N1C(=O)C(Cl)Cl (configuration not stated) (20 µM) | 1.05 (inactive)
46 | C=C1c2cccc(O)c2C(O)=C2C(=O)[C@]3(O)C(O)=C(C(N)=O)C(=O)[C@@H](N(C)C)[C@@H]3[C@@H](O)[C@H]12 [Methacycline hydrochloride] (20 µM) | 0.536 (active)
47 | CCN1CCCC(OC(=O)C(c2ccccc2)c2ccccc2)C1 (configuration not stated) [Piperidolate hydrochloride] (20 µM) | 0.993 (inactive)
